# High-throughput results from PubChem BioAssay.
# A selection: hits, their analogues and other compounds. The true share with any hit is near 11%.
# ALDH1A1 inh: blocks purified human ALDH1A1 activity. P00352. Purified ALDH1A1, NADH fluorescence, propionaldehyde substrate. Potency, µM (series often up to 75.3 µM), inactives show at the highest dose activity, negative = inhibition, hits mostly inhibitors. 7.3% of 220,000 active. AID 1030;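 further: potency means the concentration at half of the fitted maximal effect; plate controls were no enzyme wells and a reference inhibitor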
# Target sequence (P00352 whole entry, looked up): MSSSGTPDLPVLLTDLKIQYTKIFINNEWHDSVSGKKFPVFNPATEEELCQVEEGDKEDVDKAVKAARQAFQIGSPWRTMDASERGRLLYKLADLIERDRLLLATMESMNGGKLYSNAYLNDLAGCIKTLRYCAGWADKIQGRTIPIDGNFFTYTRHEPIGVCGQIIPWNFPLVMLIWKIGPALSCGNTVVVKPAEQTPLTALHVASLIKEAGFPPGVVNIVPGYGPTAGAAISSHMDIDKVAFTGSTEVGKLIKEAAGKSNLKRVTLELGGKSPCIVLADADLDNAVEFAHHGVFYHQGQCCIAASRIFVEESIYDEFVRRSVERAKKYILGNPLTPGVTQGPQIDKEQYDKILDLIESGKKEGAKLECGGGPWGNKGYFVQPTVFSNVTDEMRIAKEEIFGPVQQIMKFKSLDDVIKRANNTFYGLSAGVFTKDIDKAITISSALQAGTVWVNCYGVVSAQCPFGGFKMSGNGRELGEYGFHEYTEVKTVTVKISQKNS
# HPGD block: blocks human HPGD enzyme activity; P15428; purified HPGD, NADH fluorescence kinetic, PGE2 substrate; Potency, µM, without a hit: top-dose activity change, negative = inhibition, most hits filed as inhibitors; 4.3% of 150,000 active; further: potency means the concentration at half of the fitted maximal effect
#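 NADH formation kinetics: reaction with 30 uM PGE2 and 1 mM NAD+ (final), 20 nM enzyme, Tris-HCl pH 8 with Tween 20, after 15 min compound preincubation at room temperature. Fluorescence change, last versus first of five reads.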
# PNC assembly inh: blocks assembly of the perinucleolar compartment. activity change (PNC), negative = inhibition, % at 10 µM. AID 2417. PC3M PTB-GFP, PNC prevalence imaging, 16 h; stronger effect = lower value. 3.1% of 140,000 active;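 active means readout at or below -70, meaning at least 70% loss of cells showing the perinucleolar compartment, a nuclear body marking cancer cells; inconclusive means readout between -30 and a set limit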;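 further: plate controls were DMSO wells for no effect and camptothecin positive control wells for full effect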
#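 Read-out is percentage of cells bearing a perinucleolar compartment, from automated 20x imaging of fixed, Hoechst-stained PC3M PTB-GFP cells. Cells were seeded 4 h, then exposed 16 h to compound (23 nl of library stock) in duplicate plates.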
# An asterisk follows results filed as active; ? = inconclusive; . = no result given; [ ] = another dose, or the depositor's remark. Unless noted, the call rests on the fitted dose curve; in most records, active means well fitted inhibition curve with a large enough effect (not every such curve was filed as active); inconclusive means small, poorly fitted or top-dose-only effect, or another doubt; inactive means no such curve, though single readings can be large or run the other way. Unless noted, on the % scale 0 is the no-effect control and ±100 the full control effect.
SMILES,ALDH1A1 inh,HPGD block,PNC assembly inh
CCOC(=O)c1cc2c(N)c(C(=O)c3ccc(Br)cc3)sc2[nH]c1=O,-7%,.,.
CC1CN(C(=O)c2ccc(C(=O)c3ccccc3)cc2)CC(C)O1 (configuration not stated),?,14µM*,-15
Cc1[nH]n(-c2ccccc2)c(=O)c1C=Nc1ccc2[nH]c(=O)[nH]c2c1,12%,-10%,28
CNC(=S)N1CCN(C(=O)C2CCCO2)CC1 (configuration not stated),3%,1%,?
CCCCN(Cc1ccccc1)S(=O)(=O)c1ccc2[nH]c(=O)oc2c1,5µM*,-10%,15
O=c1cnc2cnc(OCc3ccccc3)nc2n1Cc1ccc(F)cc1,?,32µM*,.
C(=C\c1ccccc1)/C=N/n1cnnc1,7%,-4%,42
Cc1ccsc1/C=N/N1CCN(c2ccccc2)CC1,-6%,-12%,37
COc1ccc(OC)c(/C=N\NC(=O)c2ccc(=O)n(C)c2)c1,-14%,-22%,-17
CC(C)C12CN3CC(C(C)C)(CN(C1)C3c1ccc3c(c1)OCO3)C2=O (configuration not stated),7.9µM*,3%,7
NS(=O)(=O)c1ccc(CCNC(=O)c2cccnc2)cc1,2%,-12%,-100*
COc1ccccc1C1CC(=O)Nc2cc3c(cc21)OCCO3 (configuration not stated),?,32µM*,-101*
CC(C)C(C(=O)O)N1C(=O)/C(=C/c2cccn2C)SC1=S (configuration not stated),-7%,-16%,-9
CC(C)(C)c1ccc(-c2n[nH]c(=S)n2/N=C/c2ccncc2)cc1,0%,11µM*,-17
O=C1CCCC(=O)N1c1ccc(Oc2ccc(Cl)cc2)cc1,?,-13%,?
O=C(NN=C1CCCCCCC1)c1ccccn1,-4%,.,-11
O=C(C1COc2ccccc2O1)N1CCN(c2ccc(F)cc2)CC1 (configuration not stated),1%,-3%,28
COCCOC(=O)c1ccccc1C(=O)OCCOC,-59%,-6%,.
NC(=O)C1(N2CCCCC2)CCN(C(=S)NCCc2ccccc2)CC1,7%,.,.
O=C(COC(=O)c1ccccc1C(=O)c1ccccc1)NCc1ccc(F)cc1,8%,.,.
CCN(CC)CCOC(=O)c1cc(Cl)c(N)cc1OC,-2%,-4%,.
S=c1[nH]nc(-c2ccco2)n1/N=C/c1ccc(Cl)cc1Cl,?,2.2µM*,-1
C[C@H]1Cc2c(-c3ccccc3)nc3c(c2CO1)CN(C(=O)NCCc1c[nH]c2ccccc12)CC3,11%[13.5 µM],0%,.
COc1ccc(-c2nnc(SCC(=O)N3CCCC(C)C3)o2)c(OC)c1 (configuration not stated),?,16µM*,-6
Cn1c(CO)cnc1SCc1ccc(Cl)cc1,11%,-2%,-20
SMILES,ALDH1A1 inh,HPGD block,PNC assembly inh
CN1C(=O)Cn2c1nc1ccccc12,-2%,-18%,23
CC(C)(C(=O)Nc1nccs1)c1ccccc1,3%,.,.
O=C(O)/C=C/C(=O)NNC(=O)c1cccc(Br)c1,20µM*,-2%,115
CCNc1nc(SC(C)C(=O)OC)nc(N2CCOCC2)n1 (configuration not stated),19µM*,-10%,4
COC(=O)c1ccc(NC(=S)NCCCn2ccnc2)cc1,2%,.,.
O=C1C=C(NCCO)C(=O)c2cnccc21,9%,-8%,.
CCN1C2=C(C(=O)CCC2)C(c2ccc(O)c(Br)c2)C2=C1CCCC2=O,?,-17%,25
Cc1nonc1CC(=O)N1CCCC(C(=O)c2ccc(Cl)cc2)C1 (configuration not stated),0%,.,.
Cc1cc(C)c(C(=O)Cn2nc(C)c([N+](=O)[O-])c2C)cc1C,-9%,.,.
COc1cc2c3cc1Oc1c(OC)c(OC)cc4c1[C@@H](Cc1ccc(O)c(c1)Oc1ccc(cc1)C[C@@H]3N(C)CC2)CN(C)C4,-6%[13.5 µM],-10%,.
NC(=O)/C=C/C(=O)Nc1ccc(Cl)cc1,2.2µM*,.,.
